According to PubChem BioAssay (EPA / NIEHS):
Calls of active or inactive are those of the source. How the source made its calls: active means hit-call score of the fitted dose curve at least 0.9, where 1 is the maximum; inactive means score below 0.9.

Experiments:
[1] = target: Transcription factor E2F1 (Homo sapiens) (UniProt Q01094); assay: ATG_E2F_CIS: Attagene CIS-FACTORIAL HepG2 Assay for human E2F Transcription Factor 1 (AID 2282935); conditions: HepG2 Attagene cis-reporter, E2F reporter RNA transcripts; actives raise or lower the signal
Chain of Transcription factor E2F1 (Homo sapiens) (Q01094 whole entry, looked up): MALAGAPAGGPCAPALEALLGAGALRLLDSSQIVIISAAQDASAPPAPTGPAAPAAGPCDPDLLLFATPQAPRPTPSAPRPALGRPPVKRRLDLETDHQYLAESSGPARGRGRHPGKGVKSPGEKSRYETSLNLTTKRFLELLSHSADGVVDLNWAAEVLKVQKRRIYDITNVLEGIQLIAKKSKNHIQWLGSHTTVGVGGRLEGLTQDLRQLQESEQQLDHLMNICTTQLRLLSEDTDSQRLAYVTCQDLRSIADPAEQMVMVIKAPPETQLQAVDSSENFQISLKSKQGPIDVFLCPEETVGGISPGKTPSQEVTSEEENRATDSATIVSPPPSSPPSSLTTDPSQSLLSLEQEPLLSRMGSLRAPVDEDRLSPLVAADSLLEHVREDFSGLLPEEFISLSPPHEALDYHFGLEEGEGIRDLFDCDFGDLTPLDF
Method in brief: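 Measures reporter transcript levels via RT-PCR with capillary electrophoresis detection in HepG2 cells harboring cis-regulated reporter units; 24 h post-dose; bidirectional curve fitting with DMSO as baseline.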

[2] = ATG_E_Box_CIS: Attagene CIS-FACTORIAL HepG2 Assay for human Enhancer Box (E-box) (AID 2282936); conditions: HepG2 E-box cis-reporter transcription, actives raise or lower the signal
Method in brief: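 First, HepG2 cells receive multiple cis-regulated reporter constructs by transient transfection. Next, chemicals are applied for 24 h. Finally, reporter mRNA is quantified via RT-PCR and capillary electrophoresis, with DMSO as baseline.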

[3] = ATG_M_61_CIS: Attagene CIS-FACTORIAL HepG2 Assay for M61 Transcription Factor (Internal Marker) (AID 2282937); conditions: HepG2 Attagene CIS-FACTORIAL M61 internal marker reporter; actives raise or lower the signal
Method in brief: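 Human liver HepG2, transient MRTU transfection (cis promoter elements), 24 h compound. Total RNA → oligo(dT) RT → PCR → FAM label → HpaI → CE. Internal background marker; bidirectional fitting, DMSO = baseline.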

[4] = ATG_EGR_CIS: Attagene CIS-FACTORIAL HepG2 Assay for human Early Growth Response 1 (EGR1) (AID 2282938); conditions: HepG2 Attagene CIS-FACTORIAL EGR reporter mRNA; actives raise or lower the signal
Method in brief: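 Transient transfection of human HepG2 with multiple cis-regulated reporter units, chemical exposure 24 h, total RNA isolated. Reverse transcription, PCR, fluorescent labelling and capillary electrophoresis quantify reporter transcripts; activity fitted bidirectionally against DMSO.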

[5] = ATG_M_19_CIS: Attagene CIS-FACTORIAL HepG2 Assay for M19 Transcription Factor (Internal Marker) (AID 2282939); conditions: HepG2 Attagene CIS-FACTORIAL M19 internal marker reporter; actives raise or lower the signal
Method in brief: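 Internal marker readout, fitted in both directions against DMSO, from HepG2 cells carrying transfected cis-element reporter constructs; RT-PCR and capillary electrophoresis of reporter mRNA after 24 h exposure.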

[6] = ATG_ERE_CIS: Attagene CIS-FACTORIAL HepG2 Assay for Estrogen Response Element (ERE) (AID 2282940); conditions: HepG2 ERE cis-reporter, Attagene RNA transcript; actives raise or lower the signal
Method in brief: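 After 24 h compound treatment, RNA from transfected HepG2 cells was reverse-transcribed, reporter cDNA PCR-amplified, FAM-labelled, HpaI-cut and resolved by capillary electrophoresis. ERE-driven cis reporter transcripts reflect endogenous factors; gain or loss scored against DMSO.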

[7] = ATG_Ets_CIS: Attagene CIS-FACTORIAL HepG2 Assay for human Erythroblast Transformation Specific (ETS) (AID 2282941); conditions: HepG2 ETS cis-reporter transcription, actives raise or lower the signal
Method in brief: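 HepG2 cells transiently transfected with cis-promoter reporter transcription units were dosed for 24 h; reporter mRNA was measured by RT-PCR, 6-FAM primer extension, HpaI digestion and capillary electrophoresis, with bidirectional fitting against DMSO baseline.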

[8] = target: Hepatocyte nuclear factor 3-beta (Homo sapiens) (UniProt Q9Y261); assay: ATG_FoxA2_CIS: Attagene CIS-FACTORIAL HepG2 Assay for human Forkhead box A2 (FOXA2) (AID 2282942); conditions: HepG2 cis-reporter transcription factor activity, 24 h; actives raise or lower the signal
Chain of Hepatocyte nuclear factor 3-beta (Homo sapiens) (Q9Y261 whole entry, looked up): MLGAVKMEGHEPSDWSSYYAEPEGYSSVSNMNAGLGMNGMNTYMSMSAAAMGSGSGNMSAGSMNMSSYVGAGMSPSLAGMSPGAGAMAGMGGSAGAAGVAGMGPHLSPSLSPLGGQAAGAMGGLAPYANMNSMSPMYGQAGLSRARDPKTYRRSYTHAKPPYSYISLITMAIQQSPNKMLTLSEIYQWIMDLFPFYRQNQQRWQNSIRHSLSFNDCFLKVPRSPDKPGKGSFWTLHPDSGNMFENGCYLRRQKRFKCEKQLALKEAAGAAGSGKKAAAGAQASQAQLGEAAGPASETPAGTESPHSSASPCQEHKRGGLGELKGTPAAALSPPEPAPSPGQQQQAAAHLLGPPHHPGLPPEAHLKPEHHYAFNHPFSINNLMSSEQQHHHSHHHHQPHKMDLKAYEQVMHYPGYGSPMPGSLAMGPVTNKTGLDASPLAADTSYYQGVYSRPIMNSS
Method in brief: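 Transient MRTU transfection of HepG2 liver cells; 24 h treatment; total RNA → oligo(dT) RT → PCR → FAM primer extension → HpaI cut → CE. Bidirectional fit vs DMSO.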

[9] = ATG_FoxO_CIS: Attagene CIS-FACTORIAL HepG2 Assay for human Forkhead box O (FoxO) (AID 2282943); conditions: HepG2 Attagene cis-reporter, FoxO element, mRNA; actives raise or lower the signal
Method in brief: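 Transfected HepG2 reporter cells exposed to test chemical for 24 h; reporter RNA measured by reverse transcription, PCR and fluorescent capillary electrophoresis; curves fitted for increases and decreases against DMSO.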

[10] = ATG_GATA_CIS: Attagene CIS-FACTORIAL HepG2 Assay for human GATA Binding Protein (AID 2282944); conditions: HepG2 GATA cis-element reporter, Attagene multiplex mRNA; actives raise or lower the signal
Method in brief: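 Reporter transcripts from a GATA cis-regulated unit, among multiplexed reporters in transfected HepG2 cells, were measured by RT-PCR with capillary electrophoresis after 24 h dosing. Induction or loss scored relative to DMSO.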

[11] = ATG_GLI_CIS: Attagene CIS-FACTORIAL HepG2 Assay for human Zinc Finger Protein GLI1 (AID 2282945); conditions: HepG2, Attagene cis-factorial reporter mRNA, GLI element; actives raise or lower the signal
Method in brief: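 Transiently transfected HepG2 cells report endogenous transcription factor activity via cis-element-driven reporter units. After 24 h compound exposure, reporter mRNA was measured by RT-PCR with capillary electrophoresis; bidirectional fitting against DMSO baseline.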

[12] = target: Bile acid receptor (Homo sapiens) (UniProt Q96RI1); assay: ATG_IR1_CIS: Attagene CIS-FACTORIAL HepG2 Assay for human Nuclear Receptor Subfamily 1 Group H Member 4 (NR1H4), IR1 submotif (AID 2282946); conditions: IR1 reporter transcription, actives raise or lower the signal
Chain of Bile acid receptor (Homo sapiens) (Q96RI1 whole entry, looked up): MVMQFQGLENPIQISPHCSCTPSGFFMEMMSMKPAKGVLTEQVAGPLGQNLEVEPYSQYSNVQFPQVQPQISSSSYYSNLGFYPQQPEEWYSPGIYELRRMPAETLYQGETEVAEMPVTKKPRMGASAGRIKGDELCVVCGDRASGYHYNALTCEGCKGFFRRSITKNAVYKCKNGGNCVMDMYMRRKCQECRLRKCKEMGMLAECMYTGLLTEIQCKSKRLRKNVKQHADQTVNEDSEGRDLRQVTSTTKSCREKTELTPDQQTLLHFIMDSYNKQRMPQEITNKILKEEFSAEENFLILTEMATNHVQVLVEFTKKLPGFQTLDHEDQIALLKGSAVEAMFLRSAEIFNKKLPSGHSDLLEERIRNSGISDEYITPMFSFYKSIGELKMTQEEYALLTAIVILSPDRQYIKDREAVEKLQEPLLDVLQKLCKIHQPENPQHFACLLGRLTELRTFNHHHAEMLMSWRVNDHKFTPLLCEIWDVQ
Method in brief: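 HepG2 cells transiently transfected with multiple cis-promoter-driven reporter units to measure endogenous transcription factor activity; 24 h exposure. Reporter mRNA read by RT-PCR, FAM labelling, HpaI digestion and capillary electrophoresis. Bidirectional fit versus DMSO.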

[13] = ATG_GRE_CIS: Attagene CIS-FACTORIAL HepG2 Assay for human Glucocorticoid Response Elements (GRE) (AID 2282947); conditions: HepG2 GRE cis-reporter, Attagene multiplex mRNA; actives raise or lower the signal
Method in brief: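 Endogenous transcription factor activity is read through cis-element reporter constructs transiently transfected into HepG2 cells. After 24 h treatment, labelled RT-PCR products are resolved by capillary electrophoresis; DMSO sets baseline for bidirectional curve fitting.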

[14] = ATG_ISRE_CIS: Attagene CIS-FACTORIAL HepG2 Assay for human Interferon Regulatory Factor 1 (IRF1) binding to an Interferon-Stimulated Response Element (ISRE) (AID 2282948); conditions: HepG2 ISRE cis-reporter (Attagene), mRNA transcription readout; actives raise or lower the signal
Method in brief: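 HepG2 cells transiently transfected with multiplexed cis-promoter reporter units; after 24 h compound exposure, reporter mRNA quantified by RT-PCR, FAM labelling, HpaI digestion and capillary electrophoresis. Bidirectional fit versus DMSO baseline.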

[15] = ATG_M_32_CIS: Attagene CIS-FACTORIAL HepG2 Assay for M32 Transcription Factor (Internal Marker) (AID 2282949); conditions: HepG2 Attagene cis-factorial M32 reporter, mRNA; actives raise or lower the signal;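 further: background control marker of the multiplexed CIS panel rather than a real target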
Method in brief: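 Internal background marker read-out: RT-PCR/capillary electrophoresis fluorescence of reporter transcripts from transiently transfected HepG2 cells after 24 h chemical exposure. Activity fitted bidirectionally relative to DMSO negative control.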

[16] = ATG_M_06_CIS: Attagene CIS-FACTORIAL HepG2 Assay for M06 Transcription Factor (Internal Marker) (AID 2282950); conditions: HepG2 Attagene CIS-FACTORIAL M06 internal marker reporter; actives raise or lower the signal
Method in brief: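 Serves as a background control readout. Transfected HepG2 exposed to compounds for 24 h, then reporter transcripts quantified by fluorescent RT-PCR and capillary electrophoresis. Both directions fitted against DMSO baseline.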

[17] = target: Hypoxia-inducible factor 1-alpha (Homo sapiens) (UniProt Q16665); assay: ATG_HIF1a_CIS: Attagene CIS-FACTORIAL HepG2 Assay for human Hypoxia Inducible Factor 1 (HIF1A) (AID 2282951); conditions: HepG2 Attagene cis-factorial HIF1a reporter transcription; actives raise or lower the signal
Chain of Hypoxia-inducible factor 1-alpha (Homo sapiens) (Q16665 whole entry, looked up, the tested form may be a part): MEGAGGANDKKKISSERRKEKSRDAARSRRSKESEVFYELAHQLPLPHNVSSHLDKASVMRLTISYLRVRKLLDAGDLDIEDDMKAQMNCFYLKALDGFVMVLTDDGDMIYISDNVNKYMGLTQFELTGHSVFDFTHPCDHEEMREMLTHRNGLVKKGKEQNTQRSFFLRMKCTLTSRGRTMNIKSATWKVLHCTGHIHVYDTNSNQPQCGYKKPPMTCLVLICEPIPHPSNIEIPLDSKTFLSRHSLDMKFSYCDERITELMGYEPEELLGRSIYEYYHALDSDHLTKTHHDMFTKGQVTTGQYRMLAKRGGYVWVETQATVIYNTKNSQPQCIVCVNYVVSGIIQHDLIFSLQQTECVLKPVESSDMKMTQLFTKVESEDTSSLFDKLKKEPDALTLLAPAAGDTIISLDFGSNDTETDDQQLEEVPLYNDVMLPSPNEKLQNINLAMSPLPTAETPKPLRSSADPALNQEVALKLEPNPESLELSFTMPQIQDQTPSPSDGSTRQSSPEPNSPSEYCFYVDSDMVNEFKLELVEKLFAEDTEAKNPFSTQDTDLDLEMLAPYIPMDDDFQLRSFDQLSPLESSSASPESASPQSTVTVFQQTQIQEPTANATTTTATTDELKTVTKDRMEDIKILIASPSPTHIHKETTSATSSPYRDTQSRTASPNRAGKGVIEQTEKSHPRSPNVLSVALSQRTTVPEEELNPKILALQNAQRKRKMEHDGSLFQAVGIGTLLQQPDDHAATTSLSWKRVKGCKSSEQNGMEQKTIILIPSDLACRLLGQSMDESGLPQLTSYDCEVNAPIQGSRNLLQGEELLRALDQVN
Method in brief: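 Transient MRTU transfection of human HepG2 liver cells, 24 h compound treatment, then total RNA isolation, oligo(dT) reverse transcription, PCR amplification, fluorescent labelling and capillary electrophoresis of reporter fragments. Gain or loss relative to DMSO.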

[18] = target: Hepatocyte nuclear factor 6 (Homo sapiens) (UniProt Q9UBC0); assay: ATG_HNF6_CIS: Attagene CIS-FACTORIAL HepG2 Assay for human Hepatocyte Nuclear Factor 6 (HNF6) (AID 2282952); conditions: HepG2 Attagene cis-factorial HNF6 reporter transcription; actives raise or lower the signal
Chain of Hepatocyte nuclear factor 6 (Homo sapiens) (Q9UBC0 whole entry, looked up): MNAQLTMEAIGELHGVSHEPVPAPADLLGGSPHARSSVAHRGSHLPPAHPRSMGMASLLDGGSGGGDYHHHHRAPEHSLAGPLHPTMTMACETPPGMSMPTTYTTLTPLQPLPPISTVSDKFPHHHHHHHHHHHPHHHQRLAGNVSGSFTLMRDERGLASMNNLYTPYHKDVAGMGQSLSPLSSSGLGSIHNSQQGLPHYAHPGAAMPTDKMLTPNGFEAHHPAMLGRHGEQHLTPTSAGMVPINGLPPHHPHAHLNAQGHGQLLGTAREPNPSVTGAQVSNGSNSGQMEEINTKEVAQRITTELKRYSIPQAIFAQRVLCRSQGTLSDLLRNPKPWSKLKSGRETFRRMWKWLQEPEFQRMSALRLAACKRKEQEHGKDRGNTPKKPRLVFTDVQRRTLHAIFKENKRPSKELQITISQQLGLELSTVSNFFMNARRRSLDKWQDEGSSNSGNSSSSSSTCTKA
Method in brief: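 HepG2 cells transiently transfected with cis-element-driven multiple reporter transcription units, dosed 24 h; reporter mRNA quantified by RT-PCR, FAM primer extension, HpaI digestion and capillary electrophoresis; bidirectional fit versus DMSO baseline.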

[19] = target: Heat shock factor protein 1 (Homo sapiens) (UniProt Q00613); assay: ATG_HSE_CIS: Attagene CIS-FACTORIAL HepG2 Assay for human Heat Shock Transcription Factor 1 (HSE) (AID 2282953); conditions: HepG2 HSE cis-reporter, Attagene RNA transcription; actives raise or lower the signal
Chain of Heat shock factor protein 1 (Homo sapiens) (Q00613 whole entry, looked up): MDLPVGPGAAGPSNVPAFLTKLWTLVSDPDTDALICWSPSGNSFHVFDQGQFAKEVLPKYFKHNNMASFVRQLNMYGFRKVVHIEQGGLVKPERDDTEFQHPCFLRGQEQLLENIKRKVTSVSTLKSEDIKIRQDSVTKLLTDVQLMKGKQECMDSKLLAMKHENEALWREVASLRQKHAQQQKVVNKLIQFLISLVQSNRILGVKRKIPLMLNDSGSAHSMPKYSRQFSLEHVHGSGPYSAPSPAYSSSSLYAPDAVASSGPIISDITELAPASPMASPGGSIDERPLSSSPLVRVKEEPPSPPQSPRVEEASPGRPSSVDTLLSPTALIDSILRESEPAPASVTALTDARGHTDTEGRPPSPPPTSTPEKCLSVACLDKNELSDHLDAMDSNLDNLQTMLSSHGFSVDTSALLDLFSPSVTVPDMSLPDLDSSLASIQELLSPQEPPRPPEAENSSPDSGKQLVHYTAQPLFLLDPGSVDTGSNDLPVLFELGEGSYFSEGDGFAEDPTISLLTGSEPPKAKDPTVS
Method in brief: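 Endogenous transcription factor activity in transiently transfected HepG2, read as reporter mRNA by RT-PCR with fluorescent capillary electrophoresis after 24 h. Gain or loss of signal fitted versus DMSO baseline.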

[20] = ATG_MRE_CIS: Attagene CIS-FACTORIAL HepG2 Assay for human Metal Responsive Element (MRE) (AID 2282954); conditions: HepG2 MRE cis-reporter transcription, Attagene multiplex; actives raise or lower the signal
Method in brief: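 Fluorescent reporter fragments separated by capillary electrophoresis give mRNA induction for the MRE unit after 24 h treatment of transfected HepG2 cells. Endogenous transcription-factor activity is read; DMSO serves as negative control and baseline.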

Measured: AC50

CCCCCCCCCCCC(C)=O
active: [6] 1.3 µM | [7] 160 µM | [9] 171 µM | [11] 166 µM | [18] 123 µM | [20] 179 µM
inactive: all other assays above

CCNc1nc(NC(C)(C)C)nc(OC)n1
inactive: all assays above

CC/C=C\C/C=C\C/C=C\CCCCCCCC(=O)OC
active: [2] 134 µM | [6] 38.9 µM | [9] 158 µM | [12] 25.7 µM | [17] 34 µM | [19] 74.9 µM
inactive: all other assays above

CCOc1ccc(NC(N)=O)cc1
inactive: all assays above

CC1=C(O)C(=O)C(C)O1 (stereo not drawn)
inactive: all assays above

CC(c1cc(C(C)(C)C)cc(C(C)(C)C)c1O)c1cc(C(C)(C)C)cc(C(C)(C)C)c1O
active: [12] 1.87 µM
not listed: [18]
inactive: all other assays above

Cn1ccnc1
not listed: [17]
inactive: all other assays above
